ELG1 genotoxic: inducers of genotoxicity in HEK293T ELG1-luciferase cells. 1.3% of 330,000 active. Potency, µM (titrated, usually from 46 µM), actives largely listed as activators. HEK293T ELG1-luciferase reporter, luminescence, 16 h; also: nearly all actives have a fitted effect of over 60% in size
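Genotoxic stress is detected as increased luminescence from luciferase-tagged ELG1 in HEK293T cells, measured with ONE-Glo after a 16 hr treatment at 37 °C.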
FLuc counter: counter-screen for miR-21 project: firefly luciferase inhibitors or activators. P08659. purified FLuc, Km substrates, luminescence inhibition. Potency, µM (doses to about 57.5 µM), most hits filed as inhibitors. 6.9% of 360,000 active. AID 588342; also: nearly all actives have a fitted effect of over 55% in size
Target sequence (P08659 whole entry, looked up): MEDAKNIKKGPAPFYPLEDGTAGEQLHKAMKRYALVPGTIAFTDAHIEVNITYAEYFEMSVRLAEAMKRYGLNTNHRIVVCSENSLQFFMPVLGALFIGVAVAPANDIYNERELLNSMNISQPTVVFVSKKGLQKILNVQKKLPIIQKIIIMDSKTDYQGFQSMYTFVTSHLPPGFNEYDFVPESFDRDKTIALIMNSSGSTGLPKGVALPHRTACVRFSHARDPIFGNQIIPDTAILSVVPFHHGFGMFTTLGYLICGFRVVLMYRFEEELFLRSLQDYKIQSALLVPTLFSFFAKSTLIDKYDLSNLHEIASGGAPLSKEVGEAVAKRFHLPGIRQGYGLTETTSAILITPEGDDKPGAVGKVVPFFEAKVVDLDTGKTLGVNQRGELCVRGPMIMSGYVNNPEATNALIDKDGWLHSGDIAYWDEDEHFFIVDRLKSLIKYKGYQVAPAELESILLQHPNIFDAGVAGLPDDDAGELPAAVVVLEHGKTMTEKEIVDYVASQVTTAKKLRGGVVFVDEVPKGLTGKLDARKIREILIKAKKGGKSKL
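Purified P. pyralis luciferase, 10 nM final, with Km-level 10 uM D-luciferin and 10 uM ATP in 50 mM Tris acetate pH 7.5, 10 mM Mg acetate, 0.01% Tween-20, 0.05% BSA; 6-point qHTS titration about 60 µM downward; luminescence read.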
SMN2 splice up: enhancers of SMN2 splice variant expression | HEK293 SMN2-luciferase splicing reporter, luminescence, 30-36 h | Potency, µM (titrated, usually from 46.1 µM), most hits filed as activators | 2.8% of 210,000 active; also: nearly all actives have a fitted effect of over 55% in size
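HEK293 cells carry an SMN2 […]–luciferase reporter in which exon 7 inclusion puts luciferase in frame. Cells were plated 10-12 h before compound addition, then incubated 30-36 h at 37C. ONE-Glo luminescence was read; sodium butyrate at 4.5 mM final served as control.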
Rab9 prom act: activates the Rab9 promoter; Huh7 Rab9 promoter-luciferase reporter, luminescence, 24 h; Potency, µM (highest dose often 9.22 µM), actives largely listed as activators; AID 485297; 2.8% of 320,000 active; also: nearly all actives have a fitted effect of over 60% in size
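Stable Rab9-luc Huh7, 1500 cells/well, 2 h settle; cmpd in DMSO, 24 h, 37 °C/5% CO2; luciferase reagent 10 min RT; luminescence.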
NPC1 prom act: activates the NPC1 promoter; 2.4% of 320,000 active; Potency, µM (titrated, usually from 9.22 µM), usual class: activators; Huh7 NPC1 promoter luciferase reporter, 24 h; also: nearly all actives have a fitted effect of over 60% in size
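Huh7 reporter cells (NPC1 promoter driving luciferase) are dosed with compound for 24 h at 37 °C, 5% CO2; luciferase detection reagent is then added and luminescence measured after 10 min at ambient temperature.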
Numbers stand for hits; n = inactive; u = inconclusive; x = no result shown. This is a sample that favours compounds with a hit; in the whole collection about 7.5% have one here. Calls follow the shape of the dose curve; as a rule, active = well fitted curve in the direction sought with a large enough effect; inconclusive = small, poorly fitted or top-dose-only effect, or another doubt; inactive = no such curve, though single readings can be large; an effect the other way counts as inactive or inconclusive.

SMILES | ELG1 genotoxic | FLuc counter | SMN2 splice up | Rab9 prom act | NPC1 prom act
O=C(NCc1ccccc1)c1noc2c1CCCCC2 | u | 21µM | 25µM | 1.6µM | 3.5µM
COc1ccc2nc(NC(=O)CSc3nnc(N)s3)sc2c1 | n | u | 10µM | 2µM | u
Cc1ccc(O)c(C(=O)/C=C/c2ccc3c(c2)OCCCO3)c1 | u | 5.36µM | u | u | u
Cc1csc(NC(=O)c2cc3c(s2)CCCCC3)n1 | 0.21µM | 0.13µM | 1µM | 0.5µM | 0.35µM
O=C(O)CCc1nc(-c2cccs2)no1 | n | n | n | n | n
Cc1ccc2c(C)c(C(=O)Nc3nnc(C)s3)oc2c1 | n | n | n | n | n
O=C(Nc1ccc(Br)cc1)N1CCc2ccccc2C1 | u | 11µM | x | 2.8µM | 2.8µM
CCOc1ccc(-c2nonc2NC(=O)c2oc3cc(Br)ccc3c2C)cc1 | x | n | x | x | x
C=CCn1c(SCc2c(C)noc2C)nc2ccccc2c1=O | 10µM | n | n | n | n
Cc1ccc(/C=C(\C#N)C(=O)Nc2ccc(Br)cc2)o1 | x | n | 3.16µM | x | x
CN(C)c1ccc(NC(=O)CCCc2ccccc2)cc1 | 0.92µM | 2.4µM | 16µM | 1.6µM | 4µM
COCCN(C(=S)Nc1c(C)cc(C)cc1C)C(C)c1cccs1 (stereo unspecified) | n | n | n | n | n
CN1CCN(C2=C(Cl)C(=O)N(CCc3ccccc3)C2=O)CC1 | n | u | 13µM | u | n
COc1ccc(NC(=O)c2ccc(NC(=O)CSc3nc(N)cc(=O)[nH]3)cc2)cc1 | u | n | x | n | n
CC(=O)N1N=C(c2ccccc2)CC1c1cn(C)c2ccccc12 (stereo unspecified) | u | 19µM | n | n | n
O=C(c1csnn1)N1CCC2(CC1)CCN(c1ccccn1)CC2 | x | x | n | x | x
COCC(=O)N1CCC2(CCCN(Cc3ccccc3OC)C2)CC1 | x | x | n | x | x
CN(C)c1ccc(/C=N\NC(=O)c2cccc3cc[nH]c23)cc1 | u | 12µM | x | u | n
COc1ccc(Cl)cc1C(=O)Nc1ccc(OCC(=O)N2CCOCC2)cc1 | n | u | x | n | n
C=C1CCC[C@]2(C)C[C@H]3OC(=O)C(CNCCN(CC)CC)[C@H]3CC12 (stereo partly specified) | n | n | x | n | n
COc1ccc(C(=O)Nc2cc3cc(Cl)ccc3oc2=O)cc1OC | x | n | n | x | x
C#Cc1cccc(NC(=O)c2ccc3c(c2)C(=O)N(Cc2cccnc2)C3=O)c1 | n | 13.5µM | x | n | n
Cn1c(NCc2c[nH]c3ccccc23)nc2ccccc21 | n | 9.5µM | 11µM | 2µM | 2.2µM
Oc1ccc(Br)cc1/C=N/Nc1ncc(-c2ccccc2)cn1 | n | n | n | n | n
Cn1c(CNc2ccccc2O)nc2ccccc21 | n | u | n | n | n
SMILES | ELG1 genotoxic | FLuc counter | SMN2 splice up | Rab9 prom act | NPC1 prom act
O=C(CNC(=O)c1cccs1)N/N=C/c1ccc(Cl)cc1 | n | u | x | n | n
Cc1ccc(C)c2nc3sc(C(=O)N4CCOCC4)c(N)c3cc12 | u | u | x | u | n
Cc1[nH]n(-c2ccccc2)c(=O)c1C=Nc1ccc(S(=O)(=O)Nc2nccs2)cc1 | n | n | n | n | n
Cc1ccc(-c2nc(-c3ccncc3)no2)cc1Cl | u | 2.69µM | x | 3.16µM | 2µM
O=C(NCCCN1CCCC1=O)c1cccc(S(=O)(=O)Nc2ccc(Br)cc2)c1 | n | n | x | n | n
O=C1CCc2cc(NS(=O)(=O)c3ccc(F)cc3)cc3c2N1CC3 | u | n | x | n | n
O=C(CSc1nc2cc(Cl)ccc2o1)NC1CC1 | n | x | x | x | x
COc1ccccc1-c1ccc(/C=C2\C=CC(=O)O2)o1 | n | 7.6µM | x | n | n
O=C(Nc1nccs1)c1ccc2c(c1)C(=O)N(Cc1cccnc1)C2=O | n | 23.9µM | x | n | n
c1ccc2c(Nc3nc4c(s3)CCCC4)cccc2c1 | u | 4.78µM | u | 3.55µM | u
Nc1cc(=O)[nH]c2nnc(SCC(=O)Nc3cccc4ccccc34)n12 | n | n | x | n | n
COc1ccc(-c2ccc(CO)o2)cc1N | n | u | x | n | n
CN(C)S(=O)(=O)c1cccc(C(=O)Nc2ccc3c(c2)CCC3)c1 | 3.98µM | 1.69µM | x | 0.631µM | 1.26µM
CCOC(=O)CSc1nc2cc(OC)ccc2cc1C#N | 0.82µM | u | 11µM | 1.3µM | 0.79µM
Cc1ccc(NC(=O)c2cccc(S(=O)(=O)N3CCN(c4ccccc4)CC3)c2)nc1 | 15µM | n | x | n | n
CC(C)=NOC(=O)c1ccc(-c2ccccc2)cc1 | n | 8.49µM | u | n | n
CCCOc1ccc(Oc2nc(-c3ccncc3)nc3ccccc23)cc1 | n | n | x | n | n
COc1ccc(C(=O)OCC(=O)NC2CCCCCCC2)cc1OC | n | x | x | x | x
O=C(Nc1nccs1)c1cc2c(s1)CCCCC2 | x | 0.0849µM | n | 0.794µM | 1µM
CCc1ccc(NC(=O)CSc2nc(=O)n(Cc3cccnc3)c3c2CCC3)cc1 | x | n | x | x | x
CNC(=S)N/N=C(\C)c1ccc2c(c1)OCO2 | n | n | n | n | n
CC(C)(C)c1ccc(NC(=O)Nc2ccc(OCC(=O)N3CCOCC3)cc2)cc1 | u | 0.477µM | 15.8µM | 2.24µM | 3.16µM
COc1ccc(-c2c(-c3cc(OC)c(OC)c(OC)c3)noc2C)cn1 | u | u | x | n | n
N#Cc1ccc(-c2cccnc2)nc1SCC(=O)c1ccccc1 | n | u | x | 3.2µM | u
COc1ccc(S(=O)(=O)NNc2nc(C)cc(C)n2)cc1Br | n | u | x | n | n
SMILES | ELG1 genotoxic | FLuc counter | SMN2 splice up | Rab9 prom act | NPC1 prom act
O=C(/C=N/NC(=O)c1ccccc1Br)c1ccccc1 | n | 9.53µM | n | n | n
CC[C@]12c3[nH]c4cc(-c5ccco5)ccc4c3CCN1C(=O)[C@@H](CC(=O)NC(C)(C)C)C[C@@H]2C(=O)N1CCN(C(=O)C2CC2)CC1 | n | x | x | x | x
CC(=O)Nc1cccc(-c2nc3ccccc3s2)c1 | u | 9.53µM | 12.6µM | 2.24µM | u
CC(NC(=O)C1CCC(C(=O)NC(C)c2ccccc2)CC1)c1ccccc1 (stereo unspecified) | n | n | x | n | n
O=C(Cc1csc2nc(-c3ccc(F)cc3)cn12)NCc1ccccc1 | x | n | x | x | x
O=C(COc1ccccc1)Nc1cccc(-c2nc3cc4ccccc4cc3[nH]2)c1 | u | 0.536µM | 1.78µM | 0.794µM | 0.631µM
COc1cccc(CS(=O)(=O)c2nnnn2-c2ccc(F)cc2Br)c1 | x | x | n | x | x
C/C(=N\Nc1nc(C(=O)O)cs1)c1ccccc1 | n | 17µM | n | n | n
COc1ccc2nc(/N=C/c3cccc(OC)c3O)sc2c1 | u | 0.953µM | x | u | n
CS(=O)(=O)c1ccccc1C(=O)Nc1cccc(-c2nc3ccccc3o2)c1 | n | 10.7µM | x | n | n
O=C1CN(C(=O)Nc2ccccc2Cl)C(c2ccccc2)c2c(sc3c2CCCC3)N1 (stereo unspecified) | x | n | x | x | x
CCOC(=O)c1sc(NC(=O)c2ccc(S(=O)(=O)N(C)C)cc2)cc1C | n | n | n | n | n
COC(=O)c1sc(-c2ccc(Cl)cc2)cc1N | u | 6.75µM | x | 2.51µM | 2.24µM
CC(C)OCCCn1c(SCC(=O)Nc2ccc(F)cc2)nc2c(sc3ccccc32)c1=O | x | n | x | x | x
Cc1cc(C)cc(C(=O)Nc2cccc(NC(=O)c3ccco3)c2)c1 | n | u | x | n | n
Cc1ccc(C(=O)Nc2ccc(C(=O)N/N=C/c3c[nH]c4ccccc34)cc2)cc1 | n | u | n | n | n
Cc1ccccc1-n1c(C)cc(/C=C2/C(=N)N3C(c4ccccc4)=CSC3=NC2=O)c1C | n | u | n | n | n
O=C(COC(=O)/C=C/c1cccc(F)c1)Nc1ncccn1 | n | n | x | n | n
COc1ccc(C2=NN(C(=O)c3cccs3)C(c3ccccc3O)C2)cc1 (stereo unspecified) | n | n | n | n | n
